# Assay results published in PMC7862700, “An all-to-all approach to the identification of sequence-specific readers for epigenetic DNA modifications on cytosine”.
# Key:
# Assay in all cases: DAPPL (digital affinity profiling via proximity ligation, sequencing); 10 mM Tris-HCl pH 7.5, 50 mM NaCl, 1 mM DTT, 4% glycerol, room temperature, 30 min; GST-TFs on glutathione beads, 16-mer random dsDNA library, 0.1% formaldehyde crosslink after washing; high values mean tight binding
# Conditions in all cases: protein: recombinant; tags: N-terminal GST; dsDNA, one strand shown
# [1] = target: T1, ERG (Homo sapiens, UniProt P11308 1-479)
# T1 sequence: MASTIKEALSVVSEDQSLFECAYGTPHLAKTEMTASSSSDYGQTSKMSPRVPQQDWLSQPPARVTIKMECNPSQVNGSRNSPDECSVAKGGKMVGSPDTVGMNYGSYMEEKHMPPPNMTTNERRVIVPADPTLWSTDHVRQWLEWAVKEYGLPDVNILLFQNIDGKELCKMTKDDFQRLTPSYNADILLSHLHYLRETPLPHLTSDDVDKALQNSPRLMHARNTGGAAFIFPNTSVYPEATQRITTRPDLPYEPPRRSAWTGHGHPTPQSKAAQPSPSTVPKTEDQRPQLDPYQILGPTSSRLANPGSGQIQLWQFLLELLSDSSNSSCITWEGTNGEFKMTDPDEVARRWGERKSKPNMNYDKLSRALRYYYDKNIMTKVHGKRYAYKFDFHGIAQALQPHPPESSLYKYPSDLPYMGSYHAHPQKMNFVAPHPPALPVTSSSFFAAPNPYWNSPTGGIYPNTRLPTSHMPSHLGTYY
# Summary of the method: (§1)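 GST fusions of human transcription factors were expressed in yeast and captured with glutathione beads. Once given DNA barcodes and pooled alongside a tag-only sample, they were incubated for 30 min at room temperature with 200 nmole of a random double-stranded 16-mer DNA library in Tris/NaCl/DTT/glycerol buffer, then washed, crosslinked (0.1% formaldehyde), proximity-ligated, PCR-amplified and sequenced on an Illumina NextSeq500. The binding signal of each hexamer is its read frequency for a factor divided by its frequency for the tag-only sample.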
# [2] = target: ELF1 (Homo sapiens, UniProt P32519 1-619)
# Summary of the method: as §1
# [3] = target: T2, EHF (Homo sapiens, UniProt Q9NZC4 1-300)
# T2 sequence: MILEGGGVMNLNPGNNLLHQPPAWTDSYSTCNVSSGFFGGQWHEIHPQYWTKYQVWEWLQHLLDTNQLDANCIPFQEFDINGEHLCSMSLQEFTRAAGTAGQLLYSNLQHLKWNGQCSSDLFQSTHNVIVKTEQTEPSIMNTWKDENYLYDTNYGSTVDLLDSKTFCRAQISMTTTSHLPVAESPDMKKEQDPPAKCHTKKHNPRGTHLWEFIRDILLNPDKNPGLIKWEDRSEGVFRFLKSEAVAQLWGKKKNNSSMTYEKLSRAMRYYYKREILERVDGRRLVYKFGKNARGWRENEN
# Summary of the method: as §1
# [4] = target: T3, ELK3 (Homo sapiens, UniProt P41970 1-407)
# T3 sequence: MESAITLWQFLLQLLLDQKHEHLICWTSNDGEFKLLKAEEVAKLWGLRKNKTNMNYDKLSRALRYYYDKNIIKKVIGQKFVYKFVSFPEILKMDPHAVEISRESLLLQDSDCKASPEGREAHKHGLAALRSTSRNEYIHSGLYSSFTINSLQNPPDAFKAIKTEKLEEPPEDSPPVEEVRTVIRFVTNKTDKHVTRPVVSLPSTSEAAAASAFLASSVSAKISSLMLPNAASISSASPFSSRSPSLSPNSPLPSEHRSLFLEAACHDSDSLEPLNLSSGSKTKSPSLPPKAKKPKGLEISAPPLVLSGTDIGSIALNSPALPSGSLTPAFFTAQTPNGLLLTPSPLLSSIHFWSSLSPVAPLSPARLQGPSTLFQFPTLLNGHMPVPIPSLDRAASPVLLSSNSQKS
# Summary of the method: as §1
# [5] = target: ETV5 (Homo sapiens, UniProt P41161 1-510)
# Summary of the method: as §1
# [6] = target: T4, ELK4 (Homo sapiens, UniProt P28324-2 1-405)
# T4 sequence: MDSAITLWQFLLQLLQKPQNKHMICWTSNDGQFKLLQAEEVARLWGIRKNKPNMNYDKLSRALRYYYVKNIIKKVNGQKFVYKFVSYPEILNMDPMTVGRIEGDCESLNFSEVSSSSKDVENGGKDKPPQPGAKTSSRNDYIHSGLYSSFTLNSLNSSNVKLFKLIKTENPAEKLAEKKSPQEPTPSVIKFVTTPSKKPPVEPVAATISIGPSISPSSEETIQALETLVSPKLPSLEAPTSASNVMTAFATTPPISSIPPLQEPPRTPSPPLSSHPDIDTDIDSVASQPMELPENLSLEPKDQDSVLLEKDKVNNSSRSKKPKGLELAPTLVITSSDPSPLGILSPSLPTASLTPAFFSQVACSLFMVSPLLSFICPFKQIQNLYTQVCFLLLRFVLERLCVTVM
# Summary of the method: as §1
# [7] = target: T5, ELF3 (Homo sapiens, UniProt P78545 1-371)
# T5 sequence: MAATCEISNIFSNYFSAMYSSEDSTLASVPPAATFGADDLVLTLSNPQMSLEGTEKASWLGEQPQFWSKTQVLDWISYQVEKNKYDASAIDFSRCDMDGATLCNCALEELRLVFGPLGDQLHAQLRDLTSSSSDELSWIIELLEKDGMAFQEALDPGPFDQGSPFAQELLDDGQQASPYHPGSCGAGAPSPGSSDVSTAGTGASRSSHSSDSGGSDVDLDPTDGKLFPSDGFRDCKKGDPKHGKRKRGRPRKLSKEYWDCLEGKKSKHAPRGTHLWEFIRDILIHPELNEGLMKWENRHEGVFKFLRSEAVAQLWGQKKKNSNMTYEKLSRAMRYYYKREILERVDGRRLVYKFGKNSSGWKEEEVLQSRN
# Summary of the method: as §1
# [8] = target: T6, ERF (Homo sapiens, UniProt P50548 1-548)
# T6 sequence: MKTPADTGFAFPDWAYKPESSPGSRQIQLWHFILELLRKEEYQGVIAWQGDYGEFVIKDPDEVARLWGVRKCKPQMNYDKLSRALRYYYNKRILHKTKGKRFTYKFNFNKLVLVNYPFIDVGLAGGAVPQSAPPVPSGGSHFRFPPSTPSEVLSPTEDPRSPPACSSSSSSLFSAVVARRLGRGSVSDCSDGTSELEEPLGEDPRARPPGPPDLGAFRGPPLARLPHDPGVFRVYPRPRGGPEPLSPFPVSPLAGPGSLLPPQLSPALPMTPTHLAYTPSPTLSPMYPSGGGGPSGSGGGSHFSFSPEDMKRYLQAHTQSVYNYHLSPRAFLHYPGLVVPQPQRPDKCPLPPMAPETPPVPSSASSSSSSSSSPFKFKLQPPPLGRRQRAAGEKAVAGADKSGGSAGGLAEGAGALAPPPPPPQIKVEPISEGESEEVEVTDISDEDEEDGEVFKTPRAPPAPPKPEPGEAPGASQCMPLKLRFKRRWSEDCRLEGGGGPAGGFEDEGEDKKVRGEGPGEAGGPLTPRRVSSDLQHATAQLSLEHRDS
# Summary of the method: as §1
# [9] = target: T7, ETV3L (Homo sapiens, UniProt Q6ZN32 1-361)
# T7 sequence: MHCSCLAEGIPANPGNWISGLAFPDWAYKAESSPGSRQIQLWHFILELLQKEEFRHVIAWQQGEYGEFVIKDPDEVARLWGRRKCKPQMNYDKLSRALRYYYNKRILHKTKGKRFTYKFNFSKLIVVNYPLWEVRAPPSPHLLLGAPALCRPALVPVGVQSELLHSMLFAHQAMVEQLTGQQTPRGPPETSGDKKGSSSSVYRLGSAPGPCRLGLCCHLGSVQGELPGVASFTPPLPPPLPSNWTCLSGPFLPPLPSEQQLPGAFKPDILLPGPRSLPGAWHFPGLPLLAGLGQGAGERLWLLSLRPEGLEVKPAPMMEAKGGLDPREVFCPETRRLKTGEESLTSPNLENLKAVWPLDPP
# Summary of the method: as §1
# [10] = target: T8, ETS2 (Homo sapiens, UniProt P15036 1-469)
# T8 sequence: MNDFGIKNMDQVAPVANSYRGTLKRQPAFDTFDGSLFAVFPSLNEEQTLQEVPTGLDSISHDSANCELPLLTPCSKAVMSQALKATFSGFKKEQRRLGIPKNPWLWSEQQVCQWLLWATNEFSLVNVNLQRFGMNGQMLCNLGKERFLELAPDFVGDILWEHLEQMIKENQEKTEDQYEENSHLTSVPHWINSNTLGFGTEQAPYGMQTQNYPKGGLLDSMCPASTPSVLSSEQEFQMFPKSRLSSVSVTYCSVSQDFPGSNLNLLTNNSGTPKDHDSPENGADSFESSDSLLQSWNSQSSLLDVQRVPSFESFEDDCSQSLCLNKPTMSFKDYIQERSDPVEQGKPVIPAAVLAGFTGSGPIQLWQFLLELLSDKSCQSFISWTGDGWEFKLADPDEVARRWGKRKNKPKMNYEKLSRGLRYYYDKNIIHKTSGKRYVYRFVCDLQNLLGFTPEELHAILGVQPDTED
# Summary of the method: as §1
# [11] = target: T9, ETV7 (Homo sapiens, UniProt Q9Y603 1-341)
# T9 sequence: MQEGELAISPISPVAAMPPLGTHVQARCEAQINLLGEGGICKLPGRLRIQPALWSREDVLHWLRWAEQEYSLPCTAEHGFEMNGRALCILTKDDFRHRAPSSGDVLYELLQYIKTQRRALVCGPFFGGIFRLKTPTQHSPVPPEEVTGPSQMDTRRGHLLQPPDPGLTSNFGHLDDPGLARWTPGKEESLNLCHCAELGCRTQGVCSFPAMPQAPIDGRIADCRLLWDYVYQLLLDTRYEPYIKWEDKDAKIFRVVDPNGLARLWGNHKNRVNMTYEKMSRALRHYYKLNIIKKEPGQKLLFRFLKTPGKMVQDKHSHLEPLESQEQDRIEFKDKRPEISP
# Summary of the method: as §1
# [12] = target: T10, ETV3 (Homo sapiens, UniProt P41162-2 1-143)
# T10 sequence: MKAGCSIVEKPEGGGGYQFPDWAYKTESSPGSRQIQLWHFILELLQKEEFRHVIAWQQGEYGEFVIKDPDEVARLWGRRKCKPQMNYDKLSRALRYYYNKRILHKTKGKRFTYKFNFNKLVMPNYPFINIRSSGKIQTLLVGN
# Summary of the method: as §1
# [13] = target: ETV6 (Homo sapiens, UniProt P41212 1-452)
# Summary of the method: as §1
# [14] = target: T11, ELK1 (Homo sapiens, UniProt P19419 1-428)
# T11 sequence: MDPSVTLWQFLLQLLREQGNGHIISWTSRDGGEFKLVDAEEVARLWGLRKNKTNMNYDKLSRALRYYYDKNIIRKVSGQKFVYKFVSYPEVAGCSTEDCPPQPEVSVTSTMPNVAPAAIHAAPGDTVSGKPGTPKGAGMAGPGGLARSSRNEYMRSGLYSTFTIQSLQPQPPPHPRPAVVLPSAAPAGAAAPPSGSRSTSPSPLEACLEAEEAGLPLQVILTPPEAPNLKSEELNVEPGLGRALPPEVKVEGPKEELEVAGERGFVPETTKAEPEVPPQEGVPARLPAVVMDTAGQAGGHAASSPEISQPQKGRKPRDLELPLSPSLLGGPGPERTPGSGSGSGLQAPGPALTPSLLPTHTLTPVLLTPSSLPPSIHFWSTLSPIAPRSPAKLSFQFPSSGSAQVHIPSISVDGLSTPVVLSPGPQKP
# Summary of the method: as §1
# [15] = target: T12, FEV (Homo sapiens, UniProt Q99581 1-238)
# T12 sequence: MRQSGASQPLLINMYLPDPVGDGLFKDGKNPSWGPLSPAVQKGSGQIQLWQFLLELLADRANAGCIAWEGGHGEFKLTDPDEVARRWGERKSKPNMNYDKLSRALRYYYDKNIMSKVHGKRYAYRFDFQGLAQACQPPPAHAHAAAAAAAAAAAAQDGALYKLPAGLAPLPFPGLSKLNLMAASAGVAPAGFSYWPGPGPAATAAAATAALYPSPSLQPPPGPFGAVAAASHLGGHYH
# Summary of the method: as §1
# Sequence of ETV5 (P41161 whole entry): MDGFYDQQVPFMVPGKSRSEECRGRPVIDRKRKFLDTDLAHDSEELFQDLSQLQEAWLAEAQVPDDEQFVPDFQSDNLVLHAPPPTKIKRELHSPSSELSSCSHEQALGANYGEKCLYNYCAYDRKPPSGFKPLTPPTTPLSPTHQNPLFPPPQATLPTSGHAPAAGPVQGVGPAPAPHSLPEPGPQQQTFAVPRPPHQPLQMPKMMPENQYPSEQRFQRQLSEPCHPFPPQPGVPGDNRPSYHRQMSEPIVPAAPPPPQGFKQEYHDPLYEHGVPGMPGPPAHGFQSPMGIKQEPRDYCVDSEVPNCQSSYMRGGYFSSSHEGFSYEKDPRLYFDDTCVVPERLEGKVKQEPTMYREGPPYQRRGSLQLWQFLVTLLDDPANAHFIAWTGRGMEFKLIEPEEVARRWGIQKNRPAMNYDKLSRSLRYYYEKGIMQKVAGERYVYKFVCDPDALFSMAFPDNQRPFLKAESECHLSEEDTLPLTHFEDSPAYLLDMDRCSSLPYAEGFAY
# Sequence of ELF1 (P32519 whole entry): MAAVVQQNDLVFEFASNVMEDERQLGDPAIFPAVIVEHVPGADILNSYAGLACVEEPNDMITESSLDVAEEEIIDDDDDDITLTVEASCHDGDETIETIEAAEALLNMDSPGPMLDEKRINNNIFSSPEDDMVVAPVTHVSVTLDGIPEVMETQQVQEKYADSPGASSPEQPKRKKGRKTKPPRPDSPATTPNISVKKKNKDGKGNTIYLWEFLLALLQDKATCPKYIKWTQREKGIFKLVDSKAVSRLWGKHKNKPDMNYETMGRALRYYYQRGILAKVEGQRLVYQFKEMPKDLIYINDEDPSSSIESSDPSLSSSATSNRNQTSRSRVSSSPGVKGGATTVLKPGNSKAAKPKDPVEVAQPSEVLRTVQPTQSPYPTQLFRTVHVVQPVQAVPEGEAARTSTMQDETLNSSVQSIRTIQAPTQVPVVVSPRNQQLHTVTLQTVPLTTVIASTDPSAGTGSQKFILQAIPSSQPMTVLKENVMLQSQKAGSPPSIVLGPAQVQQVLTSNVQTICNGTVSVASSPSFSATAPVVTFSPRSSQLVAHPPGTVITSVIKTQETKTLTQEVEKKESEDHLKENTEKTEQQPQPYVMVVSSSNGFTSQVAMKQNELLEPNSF
# Sequence of ETV6 (P41212 whole entry): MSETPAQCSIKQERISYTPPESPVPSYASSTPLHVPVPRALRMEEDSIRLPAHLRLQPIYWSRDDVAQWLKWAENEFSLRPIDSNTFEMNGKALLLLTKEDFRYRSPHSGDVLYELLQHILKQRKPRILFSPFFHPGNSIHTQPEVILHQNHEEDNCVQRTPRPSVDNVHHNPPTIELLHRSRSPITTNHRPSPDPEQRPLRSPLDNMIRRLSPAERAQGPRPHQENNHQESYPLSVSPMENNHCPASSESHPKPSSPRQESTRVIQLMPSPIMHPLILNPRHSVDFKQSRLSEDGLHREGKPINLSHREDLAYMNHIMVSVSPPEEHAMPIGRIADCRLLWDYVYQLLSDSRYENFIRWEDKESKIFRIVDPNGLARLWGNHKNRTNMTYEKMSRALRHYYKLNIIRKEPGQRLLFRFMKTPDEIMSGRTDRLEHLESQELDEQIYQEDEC
Sequence,binding signal [1],binding signal [2],binding signal [3],binding signal [4],binding signal [5],binding signal [6],binding signal [7],binding signal [8],binding signal [9],binding signal [10],binding signal [11],binding signal [12],binding signal [13],binding signal [14],binding signal [15]
TCAAGC,"1.01 fold enrichment (6-mer frequency, TF over GST control)","1 fold enrichment (6-mer frequency, TF over GST control)","1.01 fold enrichment (6-mer frequency, TF over GST control)","1.09 fold enrichment (6-mer frequency, TF over GST control)","1.02 fold enrichment (6-mer frequency, TF over GST control)","1.01 fold enrichment (6-mer frequency, TF over GST control)","1.04 fold enrichment (6-mer frequency, TF over GST control)","1.06 fold enrichment (6-mer frequency, TF over GST control)","1.08 fold enrichment (6-mer frequency, TF over GST control)","1 fold enrichment (6-mer frequency, TF over GST control)","1.04 fold enrichment (6-mer frequency, TF over GST control)","1.08 fold enrichment (6-mer frequency, TF over GST control)","1.03 fold enrichment (6-mer frequency, TF over GST control)",,
GCTAAC,,"1.04 fold enrichment (6-mer frequency, TF over GST control)","1.03 fold enrichment (6-mer frequency, TF over GST control)","1.18 fold enrichment (6-mer frequency, TF over GST control)","1.06 fold enrichment (6-mer frequency, TF over GST control)","1.05 fold enrichment (6-mer frequency, TF over GST control)",,"1.03 fold enrichment (6-mer frequency, TF over GST control)",,,"1.09 fold enrichment (6-mer frequency, TF over GST control)","1 fold enrichment (6-mer frequency, TF over GST control)",,"1.1 fold enrichment (6-mer frequency, TF over GST control)","1.03 fold enrichment (6-mer frequency, TF over GST control)"
